Screening results: PubChem, National Center for Advancing Translational Sciences (NCATS)
Rows were chosen to be rich in hits. Some 11% of all compounds tested hit in one or more screens of this group.
HPGD block = inhibitors of human 15-hydroxyprostaglandin dehydrogenase (HPGD) | P15428 | purified HPGD, NADH fluorescence kinetic, PGE2 substrate | Potency, µM, for inactives: at the top dose activity change, negative = inhibition, usual class: inhibitors | 150,000 tested, 4.3% active | AID 894; further: potency means the concentration at half of the fitted maximal effect
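20 nM HPGD preincubated 15 min at room temperature with compound in 50 mM Tris-HCl pH 8, 0.01% Tween 20. Started with 1 mM NAD+ and 30 uM prostaglandin E2; NADH fluorescence (360/450 nm) read 5 times over 30-s intervals, last minus first.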
ALDH1A1 inh = blocks purified human ALDH1A1 activity | P00352 | Purified ALDH1A1, NADH fluorescence, propionaldehyde substrate | Potency, µM (series often up to 75.3 µM), inactives show top-dose activity, negative = inhibition, most hits filed as inhibitors | 220,000 tested, 7.3% active | AID 1030;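 further: potency means the concentration at half of the fitted maximal effect; plate controls were no enzyme wells and a reference inhibitor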
Target sequence (P00352 whole entry, looked up): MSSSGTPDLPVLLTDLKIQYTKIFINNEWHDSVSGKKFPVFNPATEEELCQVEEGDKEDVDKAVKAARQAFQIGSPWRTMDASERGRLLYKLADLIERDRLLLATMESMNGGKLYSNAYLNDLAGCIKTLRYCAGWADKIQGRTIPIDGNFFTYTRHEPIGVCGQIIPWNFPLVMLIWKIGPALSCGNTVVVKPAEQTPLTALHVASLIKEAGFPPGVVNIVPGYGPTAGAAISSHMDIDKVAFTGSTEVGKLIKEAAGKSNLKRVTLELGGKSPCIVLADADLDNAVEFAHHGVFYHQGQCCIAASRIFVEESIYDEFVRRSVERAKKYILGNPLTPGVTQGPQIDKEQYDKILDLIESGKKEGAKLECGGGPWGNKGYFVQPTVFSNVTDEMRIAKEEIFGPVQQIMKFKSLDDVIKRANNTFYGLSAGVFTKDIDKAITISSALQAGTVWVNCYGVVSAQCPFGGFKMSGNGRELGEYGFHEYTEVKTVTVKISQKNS
PNC assembly inh = blocks assembly of the perinucleolar compartment; PC3M PTB-GFP, PNC prevalence imaging, 16 h; stronger effect = lower value; activity change (PNC), negative = inhibition, % at 10 µM; 140,000 tested, 3.1% active;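 active means readout at or below -70, meaning at least 70% loss of cells showing the perinucleolar compartment, a nuclear body marking cancer cells; inconclusive means readout between -30 and a set limit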;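 further: plate controls were DMSO wells for no effect and camptothecin positive control wells for full effect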
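PC3M cells stably expressing PTB-GFP, 750–1000 cells/well, treated 16 h at 37 °C with compound (23 nl of library stock), in duplicate. After paraformaldehyde fixation and Hoechst stain, imaged at 20x; PNC prevalence scored by image analysis.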
Starred values were filed as active, the others as inactive; ? = inconclusive; . = not tested or not shown; [ ] = dose if it differs, or a comment. Unless noted, the call rests on the fitted dose curve; in most records, active means well fitted inhibition curve with a large enough effect (not every such curve was filed as active); inconclusive means small, poorly fitted or top-dose-only effect, or another doubt; inactive means no such curve, though single readings can be large or run the other way. Unless noted, on the % scale 0 is the no-effect control and ±100 the full control effect.

SMILES | HPGD block | ALDH1A1 inh | PNC assembly inh
c1ccc(Cn2nnc3c(N4CCCCCC4)ncnc32)cc1 | 31.6µM* | ? | -7.9
C=CCN=C1NN=C(c2ccc3c(c2)OCCO3)CS1 | . | 20µM* | .
COc1cc2c(cc1OC)C(CCN)=NCC2 | -13.5% | -7.4%[13.5 µM] | .
O=C(NCc1ccccc1)C(=O)NCC1OCCN1C(=O)c1ccc(Cl)cc1 (centres undefined) | . | 11.7% | .
COc1ccccc1N1CCN(C(=O)c2cnn3cccnc23)CC1 | -0.5% | 14.2% | 27.3
Cc1ccc(NCc2nnc(SCC(=O)NCc3ccco3)n2CC2CCCO2)c(C)c1 (centres undefined) | -1.3% | -15.3% | 31.2
COc1ccc(S(=O)(=O)N2CCC(C(=O)NCc3cccc(OC)c3)CC2)cc1 | -11.0% | -14.9% | 6.9
COC(=O)c1sc(NC(=O)COc2ccccc2)nc1C | -6.9% | -16.3% | 4.4
COc1ccc(NC(=O)CSc2nc(-c3ccncc3)nn2CC(=O)N2CCCC2)cc1 | ? | 4.4% | 0.4
CC(=O)Nc1ccc(NC(=O)C2CC(=O)N(Cc3ccccc3)C2)cc1 (centres undefined) | . | 3.55µM* | .
CC1C/C(=C/c2ccco2)C(=O)/C(=C/c2ccco2)C1 (centres undefined) | -17.1% | 14.1µM* | 10.3
CC(=O)c1c(C)[nH]c(C(=O)OCC(=O)Nc2cc(C(F)(F)F)ccc2N2CCOCC2)c1C | -7.4% | 3.8% | 12.8
COc1ccccc1CNC(=O)C(NC(=O)c1ccc(C)cc1)C(C)C (centres undefined) | . | 8.9% | .
CC(C(=O)OCC(=O)c1ccccc1)N1C(=O)C2C3CCC(C3)C2C1=O (centres undefined) | . | -1.0% | .
O=C(C1CCN(C2CC(=O)N(c3ccc(F)cc3)C2=O)CC1)N1CCOCC1 (centres undefined) | -6.5% | 7.08µM* | 59.1
COc1ccc(Cl)cc1-n1c(=S)sc2c(=O)[nH]c(SCC(=O)NCC3CCCO3)nc21 (centres undefined) | . | -11.9% | -8.1
Cc1ccc(S(=O)(=O)Oc2ccc3c(c2)O/C(=C\c2cccnc2)C3=O)cc1 | -25.3% | 11.2µM* | 1.9
CCn1c(SCC(=O)c2ccc(O)c(O)c2)nnc1-c1ccc(C)cc1 | -14.5% | 0.4% | -18.9
CC[C@@]1([N+](=O)[O-])C[C@H]2C=C[C@@H]1C2 | -9.5% | 10.1%[13.5 µM] | .
Cc1ccc(-n2cccc2/C=C2\C(=N)N3N=C(c4ccco4)SC3=NC2=O)cc1 | . | -3.2% | .
CCOC(=O)CSc1nc(C2CC2)cc(-c2ccc(Cl)cc2)c1C#N | ? | 31.6µM* | ?
Cc1cc(N)n(-c2ncnc3scc(-c4ccc(Cl)cc4)c23)n1 | -8.5% | ? | 41.4
CCN1CCN(S(=O)(=O)c2ccc(S(=O)(=O)N(CC)Cc3ccccc3)cc2)CC1 | -0.7% | ? | 1.1
Cc1c(NN=C(C#N)C#N)c(=O)n(-c2ccccc2)n1C | . | 3.55µM* | .
CCOc1ccc(CCNC(=O)Cn2c(=O)oc3ccccc32)cc1OCC | -11.8% | -3.4% | ?
SMILES | HPGD block | ALDH1A1 inh | PNC assembly inh
COCCCNC(=S)NCCc1ccc(F)cc1 | . | 5.7% | .
Cc1ccc(OCC(=O)Nc2ccccc2-c2ccccc2)cc1 | -14.2% | 0.7% | -13.0
Cc1ccc(OCC(=O)Nc2ccc(N3CCOCC3)cc2)cc1 | -7.9% | 12.8% | 35.9
O=c1[nH]c(N2CCOCC2)nc2c1CCCC2 | -5.1% | 18.3% | ?
Nc1cc(N2CCCCC2)c([N+](=O)[O-])cc1Cl | -23.1% | 3.55µM* | 63.0
O=C(Cc1ccccc1F)Nc1nc(-c2cccs2)cs1 | -21.2% | -1.3% | 21.2
O=S(=O)(c1ccc(Cl)s1)N1CCN(Cc2ccccc2)CC1 | -8.0% | 6.1% | -82.9*
CC(=O)N1CCN(C(=O)COc2ccccc2C(=O)Nc2ccccc2)CC1 | . | -5.2% | .
O=c1cc(O)c2c(=O)n(-c3ccccc3)c3c(c2o1)CCCCCC3 | -27.9% | -7.4% | -87.9*
CC(C)(C)c1ccc(C(=O)OCCNC(=O)c2c(Cl)nc3ccccn23)cc1 | 11.2µM* | ? | 2.9
C/C(=N\NC(=O)c1ccccc1)c1ccc(C)c([N+](=O)[O-])c1 | -9.6% | ? | -29.6
O=C(NCCn1ccc2ccccc21)c1cccc([N+](=O)[O-])c1 | . | 4.4% | .
O=C1C=CC(=O)N1c1ccc(Sc2ccc([N+](=O)[O-])cc2)cc1 | . | 0.794µM* | .
CC(=O)Nc1ccc(C(=O)NNC(=O)c2cc([N+](=O)[O-])cc([N+](=O)[O-])c2)cc1 | . | 10.1% | .
COc1ccc(NC(=O)Nc2cc(C)ccc2F)cc1 | -10.4% | 5.7% | 8.8
O=C1c2cnccc2CN1Cc1ccccc1 | -13.6% | 0.6% | ?
CC(=O)OCCNc1cc(N2CCN(C)CC2)c2noc3c2c1C(=O)c1ccccc1-3 | -12.3% | -2.6% | -92.6*
CCCCc1nc2ccccc2c(NC(=O)CN2CCCC2)c1CCC | -5.3% | ? | -100.0*
O=[N+]([O-])c1ccc(NCCO)c(OCCO)c1 | -8.4% | -6.1% | .
Cc1ccc(-n2nnnc2SCC(=O)N2CC(=O)Nc3ccccc32)cc1 | ? | 11.2µM* | ?
CC(C)(C)C1CCC2(CC1)CCN(CCCN1CCOCC1)CC2 | 0.7% | -5.5%[13.5 µM] | .
O=C(NCN1C(=O)C2C3C=CC(C3)C2C1=O)Nc1nccs1 (centres undefined) | -5.3% | ? | -100.0*
Cc1ccc2nc(/C(C#N)=C\c3ccc(N4CCOCC4)o3)[nH]c2c1 | -12.6% | ? | 16.7
CN(c1ccccc1)S(=O)(=O)c1ccc(C(=O)OCC(=O)N2CCOCC2)cc1 | -7.8% | -2.3% | -11.6
CCNC(=O)C(=O)NCc1ccncc1 | . | 1.7% | .
SMILES | HPGD block | ALDH1A1 inh | PNC assembly inh
CCOc1ccc2[nH]c(=O)c(C(c3nnnn3CC3CCCO3)N3CCc4ccccc4C3)cc2c1 (centres undefined) | ? | ? | -26.1
O=C(Cn1cncn1)NCc1ccc(Cl)cc1 | -2.6% | -3.4% | ?
COCCN(C(=O)C1CC1)c1nnc(-c2cccc(C)c2)s1 | -14.0% | -10.6% | -29.2
COc1cccc(N2CCN(C(=O)CCNS(=O)(=O)c3ccc4c(c3)c(=O)n(C)c(=O)n4C)CC2)c1 | . | 19.5% | .
Cc1cc(-c2ccccc2)n(-c2ccc(C(N)=O)cc2)n1 | 31.6µM* | ? | -16.5
CC(C)[C@@H]1C(=O)N(S(C)(=O)=O)[C@H]2CCN(C(=O)/C=C\CN3CCCCC3)[C@@H]12 | 5.0% | 6.2% | .
O=[N+]([O-])c1cc(F)c(N2CCOCC2)cc1N1CCCCC1 | -3.9% | 14.1µM* | 37.8
CCCCCC(=O)Nc1nc(C)c(-c2csc(Nc3ccccc3OCC)n2)s1 | -21.5% | ? | ?
COc1ccc(CCNC(=O)Cn2c(=O)n(Cc3ccco3)c(=O)c3ccc(Cl)cc32)cc1OC | -11.0% | ? | -15.2
CCCCN(Cc1ccccc1)C(=O)C1CCCN(S(=O)(=O)c2cnc[nH]2)C1 (centres undefined) | -5.9% | 14.1µM* | -7.1
